# Test results published in PubChem BioAssay (NCI).
# About 83,000 compounds went through this panel and 20% of them were active in at least one assay; those are over-represented in the sample as a whole.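 Single-concentration screen, 48 h exposure, 96-well plates. Endpoint: percent growth. Below 10 = active.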 Values without a mark were called inactive. The source made the active and inactive calls.
# Assays:
# Assay in all cases: NCI-60 one-dose screen, 48 h (100 = growth as untreated, 0 = no growth, -100 = all killed)
# Conditions in all cases: 10 µM unless noted
# SR leukemia = test system: SR leukemia
# OVCAR-8 ovarian = test system: OVCAR-8 ovarian
# OVCAR-5 ovarian = test system: OVCAR-5 ovarian
# OVCAR-4 ovarian = test system: OVCAR-4 ovarian
# SK-OV-3 ovarian = test system: SK-OV-3 ovarian
# IGROV1 ovarian = test system: IGROV1 ovarian
# OVCAR-3 ovarian = test system: OVCAR-3 ovarian
# HS 578T breast = test system: HS 578T breast
# NCI/ADR-RES ovarian = test system: NCI/ADR-RES ovarian
# T-47D breast = test system: T-47D breast
# BT-549 breast = test system: BT-549 breast
# MDA-MB-435 melanoma = test system: MDA-MB-435 melanoma
# SW-620 colon = test system: SW-620 colon
# MCF7 breast = test system: MCF7 breast
# HCT-116 colon = test system: HCT-116 colon
# HCC-2998 colon = test system: HCC-2998 colon
# KM12 colon = test system: KM12 colon
# RPMI-8226 leukemia = test system: RPMI-8226 leukemia
Structure (SMILES),growth (SR leukemia),growth (OVCAR-8 ovarian),growth (OVCAR-5 ovarian) [%],growth (OVCAR-4 ovarian),growth (SK-OV-3 ovarian),growth (IGROV1 ovarian),growth (OVCAR-3 ovarian),growth (HS 578T breast),growth (NCI/ADR-RES ovarian),growth (T-47D breast),growth (BT-549 breast),growth (MDA-MB-435 melanoma),growth (SW-620 colon),growth (MCF7 breast),growth (HCT-116 colon),growth (HCC-2998 colon),growth (KM12 colon),growth (RPMI-8226 leukemia)
Cc1nn(-c2ccccc2)c2nc(CCl)[nH]c(=O)c12,39.8%,102%,112,110%,122%,97.4%,90.9%,120%,105%,66%,100%,97.9%,85.1%,16.4%,24.9%,108%,53.3%,
O=C(/C=C1\C=CN(CCCCCCF)c2ccccc21)n1ccc2ccccc21,85.8%,101%,,81.9%,98.8%,67.6%,100%,96.7%,105%,82%,103%,108%,104%,88.4%,84.8%,107%,100%,74.7%
CS(=O)c1nccc(-c2c(-c3ccc(F)c(OCc4ccccc4)c3)nc3sccn23)n1 (centres undefined),-1.23% (active),96.1%,,102%,114%,68.7%,,101%,102%,-11.6% (active),109%,104%,87.9%,-44.7% (active),63.6%,50.4%,77%,60.6%
C#CCOc1ccc(C(Nc2ccc(OC)cc2)c2nnnn2C2CCCCC2)cc1 (centres undefined),95.6%,95.2%,102,103%,118%,91.6%,112%,95.2%,88.1%,94.1%,99.6%,101%,98.3%,91.7%,88.7%,101%,102%,
CN(C)C(=O)c1ccccc1-n1cnc2ccccc2c1=O,103%,103%,104,106%,107%,99.9%,110%,108%,102%,99.2%,117%,95%,102%,96.4%,100%,99.9%,101%,
N=c1c2cc(-c3ccccc3)oc2ncn1/N=C/c1ccccc1,16.4%,96.9%,,93.2%,96.5%,,59.2%,91.3%,60.3%,94%,92.1%,7.67% (active),60.1%,50.4%,65%,99%,59%,99.1%
COc1ccc(N)cc1C(=O)Nc1cccc(-c2cc(=O)c3c(OC)c(OC)c(OC)cc3o2)c1,40.9%,56.4%,,81.5%,119%,,65.5%,58.3%,60.7%,41.7%,51.2%,77.4%,91.4%,45.2%,65.5%,55.3%,63.6%,35.4%
COc1cc([C@H]2OC[C@H]3[C@@H]2CO[C@@H]3c2ccc(O)c(OC)c2)ccc1O,67.3%,84.2%,,96.6%,69%,69.9%,96.8%,107%,85.7%,97.2%,68.5%,107%,107%,96.1%,92.8%,,90.6%,72.1%
Oc1ccc(-c2nnc(SCc3ccc(O)c4ncccc34)o2)cc1,37.4%,15.9%,,9.9% (active),-3.56% (active),3.93% (active),6.01% (active),-0.346% (active),7.18% (active),11.1%,12.8%,12.3%,16.3%,2.57% (active),7.61% (active),22.5%,9.65% (active),4.27% (active)
C/C(=C(/c1ccc(O)cc1)c1ccc(OCCN2CCCCCC2)cc1)c1ccccc1,-24% (active),69.2%,,68.4%,76.1%,61.9%,,,65.6%,20.5%,61.1%,52.4%,-52.6% (active),10.2%,28.2%,34.8%,43.2%,2.14% (active)
O=C(Nc1ccc(Cl)cc1)Nc1nc2ccc([N+](=O)[O-])cc2s1,-24.3% (active),6.03% (active),18.4,-4.3% (active),-12.3% (active),14.7%,-26.6% (active),-15.8% (active),-6.91% (active),-25.9% (active),-38% (active),-27.7% (active),0.202% (active),-15.4% (active),-35.1% (active),,-13.2% (active),
Cc1ccc(NC(=O)c2cc(/C=C/C(=O)NO)cc(C(F)(F)F)c2)cc1Nc1nccc(-c2cccnc2)n1,4.9% (active),-12.2% (active),,,-38.3% (active),2.46% (active),,-14.5% (active),87.8%,-5.93% (active),-15.3% (active),-2.82% (active),-38.8% (active),-17.5% (active),-12.9% (active),-0.0369% (active),16.4%,-13% (active)
CCOc1ccc2nc(NC(=O)Nc3ccccc3C)sc2c1,24.3%,74.7%,80.2,80.2%,82.3%,49.5%,20.7%,50.5%,22.8%,47.7%,53.8%,-11.1% (active),29.2%,27.7%,39.8%,81.4%,40.7%,
Cc1cc(O)c2c(c1)C(=O)C(c1c(C)cc3c(c1O)C(=O)C=CC3=O)=CC2=O,11.1%,82.5%,,86.3%,89.2%,108%,23.4%,102%,100%,21.9%,113%,96.5%,8.08% (active),49.9%,72.8%,112%,109%,15.2%
O=C1/C(=C/c2ccccc2[N+](=O)[O-])Oc2ccc(O)cc21,2.82% (active),20.7%,38.2,34.8%,84%,33.5%,-18.9% (active),53.6%,49%,44.2%,49.9%,,-14.7% (active),6.93% (active),-20.5% (active),73.3%,64.2%,
COc1cccc(/C=C/C(=O)c2ccc(NC(=O)COc3cccc4cccnc34)cc2)c1,74.6%,98.1%,,101%,104%,100%,102%,100%,90.8%,82.9%,86.1%,100%,94.3%,52.4%,,99.3%,96.3%,73.4%
CN(C)C(=O)C1=NC(CO)C(=O)N(c2ccc(Cl)cc2)N1 (centres undefined),107%,104%,,114%,114%,101%,110%,104%,104%,98.6%,99.2%,106%,103%,95.6%,88.3%,109%,98.2%,101%
C#C[C@]1(O)CC[C@H]2[C@@H]3CC=C4c5sc(C6CCOCC6)nc5CC[C@]4(C)[C@H]3CC[C@@]21C,58.6%,83.8%,88.6,89.7%,104%,90.8%,94.2%,66.9%,80.6%,57.8%,77.6%,,85.5%,75.6%,64.4%,84.3%,59.8%,
